The text below walks through data of PubChem BioAssay.

Experiment [1] can be described thus: compounds binding Alexa647 anti-His antibody – biochemical, small-molecule microarray, 635 nm fluorescence, artefact control for SMM control protein annotation, primary screen (AID 1128).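 Also: score merges feature fluorescence with signal-to-noise for each printed compound spot.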 Particulars: higher = more signal.
Experiment [2] has as its system Human papillomavirus type 1a E7 protein (residues 1-88). The experiment can be described thus: HPV1a E7 small-molecule binders, primary screen, biochemical, small-molecule microarray, residues 1-88, 635 nm (AID 1129). As to conditions: small-molecule microarray binding, fluorescence 635 nm; higher = more signal.
The target of experiment [3] is Focal adhesion kinase 1 (Homo sapiens) (UniProt Q05397). The experiment can be described thus: PTK2 protein binding on printed compound slides – biochemical, small-molecule microarray, 635/667 nm fluorescence, BSA, DTT, primary screen (AID 1130).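 Also: composite of spot emission at 667 nm and signal to noise over triplicate slides.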 Particulars: 635 nm fluorescence, higher = more signal.
Experiment [4] deals with Fibrinogen (Alexa647-labelled). The experiment can be described thus: Alexa647-fibrinogen binding to printed small molecules – biochemical, small-molecule microarray, 635/667 nm fluorescence, artefact control for SMM control-protein annotation, profiling panel (AID 1131).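 Also: z-score merges 667 nm fluorescence with per-spot signal-to-noise over triplicate slides.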 Particulars: fibrinogen-A647 binding fluorescence, higher = more signal.
Experiment [5] concerns the target Follistatin (Homo sapiens) (UniProt P19883). As to the kind of experiment: FST protein binding to printed compounds – biochemical, small-molecule microarray, 635/667 nm fluorescence, primary screen (AID 1132). As to conditions: 635 nm fluorescence, higher = more signal.
For experiment [6], the target named is Fibroblast growth factor 2 (Homo sapiens) (UniProt P09038). The experiment can be described thus: basic fibroblast growth factor binding to printed compounds – biochemical, small-molecule microarray, 635/667 nm fluorescence, primary screen (AID 1133). As to conditions: FGF2, fluorescence 635/667, higher = more signal.
Experiment [7] is described as follows: JC-1 mitochondrial potential readout, lung cancer cells – cell-based, A549, JC-1 fluorescence, basal, 24 h, 100 nL, profiling panel (AID 1138).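 Also: A549 lung adenocarcinoma cells under basal conditions with no added stimulus; test concentration not given here.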 Particulars: higher = more signal.
For the next experiment, the system named is Lefty1. The experiment can be described thus: Lefty1 protein binding to printed compounds – biochemical, small-molecule microarray, 635/667 nm fluorescence, primary screen (AID 1139). As to conditions: fluorescence 635/667, higher = more signal.
For experiment [8], the system named is wheat germ agglutinin (Triticum aestivum), Alexa647-labelled. As to the kind of experiment: Alexa647-WGA lectin binding to printed small molecules – biochemical, small-molecule microarray, 635/667 nm fluorescence, artefact control for SMM control-protein annotation, profiling panel (AID 1140).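 Also: score merges 667 nm feature emission with signal to noise over triplicate slides.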 Particulars: WGA-A647 binding, 635 nm fluorescence, higher = more signal.

Experiment [9] has as its target Luciferin 4-monooxygenase (Photinus pyralis) (UniProt P08659). The experiment can be described thus: inhibition of purified Photinus pyralis luciferase – biochemical, luminescence, purified enzyme, 2006 set, primary screen (AID 1141).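 Also: cell-free assay with purified firefly luciferase at 100 ng per well in PBS; test concentration not given here.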 As to conditions: purified firefly luciferase, SteadyGlo luminescence, 30 min; higher = more signal, called active from +8 up or from −8 down.

Experiment [10] has as its system Wnt5a (protein binding on small-molecule microarray). The experiment can be described thus: small molecules binding Wnt5a protein – biophysical, small-molecule microarray, 635/667 nm fluorescence, primary screen (AID 1142).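 Also: fluorescence read at 667 nm with signal to noise per printed feature.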 As to conditions: 635 nm fluorescence, higher = more signal.
Experiment [11] is described as follows: ATP-based viability of Huh7 replicon cells – cell-based, CellTiter-Glo luminescence, basal, 48 h, cytotoxicity control for HCV replication inhibitor project, primary screen (AID 1143).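 Also: Huh7 hepatoma cells carrying a hepatitis C replication reporter with no stimulus; test concentration not given here.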 Particulars: higher = more signal, called active from +8 up or from −8 down. A general note: Replicon systems follow genome replication, usually without infectious particles.
Experiment [12] can be described thus: Pseudomonas biofilm growth suppression – PAO1 strain, BacTiter-Glo luminescence, LB-PBS, primary screen (AID 1144). Particulars: P. aeruginosa PAO1 biofilm, 12 h, higher = more signal.
The nature of experiment [13]: basal CRE-LacZ reporter activity in PC12 – cell-based, unstimulated, primary screen (AID 1145). As to conditions: no forskolin, luminescence, 4.5 h, higher = more signal, called active from +8 up or from −8 down.
Experiment [14] is described as follows: forskolin-driven CRE-LacZ activity in PC12 – cell-based, CRE-LacZ reporter, forskolin-stimulated, primary screen (AID 1146).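 Also: PC12 cells with 6xCRE LacZ reporter stimulated by forskolin 10 µM; beta-galactosidase reporter signal reflecting CREB driven transcription.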 Particulars: luminescence, 4.5 h, higher = more signal, called active from +8 up or from −8 down.
The target of experiment [15] is Streptavidin (Streptomyces avidinii) (UniProt P22629). As to the kind of experiment: compounds binding control protein streptavidin – biophysical, small-molecule microarray, 635/667 nm fluorescence, artefact control for SMM compound annotation, primary screen (AID 1147).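 Also: signal reflects streptavidin binding to arrayed compounds as a control protein.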 Particulars: higher = more signal.
Experiment [16] can be described thus: probe aInhba binding on compound microarray – biochemical, small-molecule microarray, 635/667 nm fluorescence, primary screen (AID 1148).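 Also: score merges 667nm spot fluorescence with signal-to-noise for antibody binding to printed compounds.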 As to conditions: higher = more signal.
Experiment [17] concerns the target Torsin-1A (Homo sapiens) (UniProt O14656). The experiment can be described thus: TOR1A wild-type binding on microarray – cell lysate, small-molecule microarray, lysate, 635/667 nm, primary screen (AID 1149). Particulars: COS7 hTOR1A-WT lysate, 635 nm fluorescence, higher = more signal.
The target is the same in experiment [18]. As to the kind of experiment: torsin A mutant lysate binding on microarrays – cell lysate, small-molecule microarray, COS7 lysate, 635/667 nm fluorescence, primary screen (AID 1150).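 Also: score pools 667 nm emission and signal to noise measuring lysate protein binding.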 As to conditions: COS7 hTOR1A mutant lysate, 635 nm fluorescence, higher = more signal.
Experiment [19] has as its system Sonic hedgehog protein (Shh). As to the kind of experiment: Sonic hedgehog microarray binding compounds – biochemical, small-molecule microarray, 635/667 nm fluorescence, primary screen (AID 1151).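 Also: Shh protein binding to compounds spotted on small-molecule microarray slides; score combines spot fluorescence intensity with signal-to-noise across triplicate slides.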 As to conditions: 635 nm fluorescence, higher = more signal.

Structures are written as SMILES. Activity calls are given as the source filed them. Unless noted, no rule for the calls is given here.

Luciferin 4-monooxygenase (Photinus pyralis), sequence (P08659 whole entry, looked up): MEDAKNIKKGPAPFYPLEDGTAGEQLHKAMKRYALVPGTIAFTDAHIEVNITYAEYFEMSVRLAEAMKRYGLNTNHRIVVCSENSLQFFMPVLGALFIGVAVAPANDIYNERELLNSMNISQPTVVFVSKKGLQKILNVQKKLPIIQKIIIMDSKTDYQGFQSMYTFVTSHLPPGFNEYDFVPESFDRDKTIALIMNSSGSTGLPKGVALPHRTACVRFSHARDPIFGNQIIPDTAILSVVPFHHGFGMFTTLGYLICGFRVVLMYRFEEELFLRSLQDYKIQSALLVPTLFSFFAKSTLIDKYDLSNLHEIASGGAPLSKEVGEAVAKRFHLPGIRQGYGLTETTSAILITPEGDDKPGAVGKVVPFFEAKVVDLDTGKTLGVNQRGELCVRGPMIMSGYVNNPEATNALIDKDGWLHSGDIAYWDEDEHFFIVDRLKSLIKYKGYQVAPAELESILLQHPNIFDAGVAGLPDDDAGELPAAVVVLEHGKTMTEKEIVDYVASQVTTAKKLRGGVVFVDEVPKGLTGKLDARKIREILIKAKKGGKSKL
Follistatin (Homo sapiens), sequence (P19883 whole entry, looked up): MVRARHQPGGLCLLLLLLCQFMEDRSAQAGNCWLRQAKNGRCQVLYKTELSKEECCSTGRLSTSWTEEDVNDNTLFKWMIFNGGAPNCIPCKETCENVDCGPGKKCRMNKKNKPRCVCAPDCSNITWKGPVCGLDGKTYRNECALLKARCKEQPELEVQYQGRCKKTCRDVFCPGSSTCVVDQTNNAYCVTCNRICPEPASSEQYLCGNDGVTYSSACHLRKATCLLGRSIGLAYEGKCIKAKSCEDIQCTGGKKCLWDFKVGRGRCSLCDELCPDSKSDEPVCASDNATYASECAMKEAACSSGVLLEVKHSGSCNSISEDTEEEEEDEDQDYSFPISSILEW
Torsin-1A (Homo sapiens), sequence (O14656 whole entry, looked up): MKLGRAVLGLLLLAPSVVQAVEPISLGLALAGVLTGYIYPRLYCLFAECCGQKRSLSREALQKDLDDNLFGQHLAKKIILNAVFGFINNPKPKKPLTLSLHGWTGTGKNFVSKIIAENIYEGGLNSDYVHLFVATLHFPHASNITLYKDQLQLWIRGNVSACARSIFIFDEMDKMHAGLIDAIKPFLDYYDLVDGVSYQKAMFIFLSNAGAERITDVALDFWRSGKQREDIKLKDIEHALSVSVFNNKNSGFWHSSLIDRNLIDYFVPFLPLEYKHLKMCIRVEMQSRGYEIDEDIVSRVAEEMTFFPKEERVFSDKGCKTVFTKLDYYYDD
Fibroblast growth factor 2 (Homo sapiens), sequence (P09038 whole entry, looked up): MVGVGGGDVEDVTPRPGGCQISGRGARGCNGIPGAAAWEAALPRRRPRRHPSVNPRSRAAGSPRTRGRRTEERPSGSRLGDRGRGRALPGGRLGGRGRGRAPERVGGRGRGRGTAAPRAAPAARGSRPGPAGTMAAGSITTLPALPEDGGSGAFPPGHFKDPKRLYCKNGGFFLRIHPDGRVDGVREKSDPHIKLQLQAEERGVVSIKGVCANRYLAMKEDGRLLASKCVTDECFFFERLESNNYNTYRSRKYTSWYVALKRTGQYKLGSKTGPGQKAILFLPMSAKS
Streptavidin (Streptomyces avidinii), sequence (P22629 whole entry, looked up): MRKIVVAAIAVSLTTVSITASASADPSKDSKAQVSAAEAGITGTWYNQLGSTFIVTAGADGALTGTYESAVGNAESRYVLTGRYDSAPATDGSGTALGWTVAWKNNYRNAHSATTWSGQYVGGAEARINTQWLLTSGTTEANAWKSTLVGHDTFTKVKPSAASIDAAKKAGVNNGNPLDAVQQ
Focal adhesion kinase 1 (Homo sapiens), sequence (Q05397 whole entry, looked up): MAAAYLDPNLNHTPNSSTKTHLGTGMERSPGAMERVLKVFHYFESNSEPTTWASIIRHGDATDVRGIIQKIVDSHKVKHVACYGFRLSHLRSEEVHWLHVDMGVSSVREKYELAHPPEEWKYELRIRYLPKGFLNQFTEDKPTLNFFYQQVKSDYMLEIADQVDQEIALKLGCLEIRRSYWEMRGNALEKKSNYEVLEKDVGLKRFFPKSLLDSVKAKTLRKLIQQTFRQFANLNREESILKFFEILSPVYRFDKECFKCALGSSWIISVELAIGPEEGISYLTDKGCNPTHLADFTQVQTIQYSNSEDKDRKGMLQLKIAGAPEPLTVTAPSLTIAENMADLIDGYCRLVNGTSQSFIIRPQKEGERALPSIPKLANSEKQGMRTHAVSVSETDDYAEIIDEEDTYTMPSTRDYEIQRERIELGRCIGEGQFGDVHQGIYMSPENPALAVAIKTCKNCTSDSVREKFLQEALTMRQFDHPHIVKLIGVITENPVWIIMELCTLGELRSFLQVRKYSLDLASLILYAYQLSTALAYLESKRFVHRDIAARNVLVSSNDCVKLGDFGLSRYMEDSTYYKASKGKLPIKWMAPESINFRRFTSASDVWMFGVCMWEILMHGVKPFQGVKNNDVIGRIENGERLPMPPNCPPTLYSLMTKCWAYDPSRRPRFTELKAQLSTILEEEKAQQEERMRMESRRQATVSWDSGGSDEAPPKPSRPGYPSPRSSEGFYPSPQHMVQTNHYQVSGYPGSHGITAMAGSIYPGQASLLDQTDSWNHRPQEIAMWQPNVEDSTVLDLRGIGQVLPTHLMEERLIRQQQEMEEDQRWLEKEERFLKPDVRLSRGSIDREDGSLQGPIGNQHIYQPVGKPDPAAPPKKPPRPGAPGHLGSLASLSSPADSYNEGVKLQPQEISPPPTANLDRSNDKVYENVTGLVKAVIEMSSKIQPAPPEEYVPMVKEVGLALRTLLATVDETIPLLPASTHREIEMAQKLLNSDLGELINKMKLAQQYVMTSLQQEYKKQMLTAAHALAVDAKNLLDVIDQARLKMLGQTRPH

As to `C=C[C@@H](C)[C@@H](OC(=O)Nc1ccc(SC)cc1)c1ccc(OCCO)cc1`, the composite z-score in experiment [1] turned out to be 1.51; in [2], 1.21; in experiment [3] it was 0.462; in experiment [4], 0.719; in experiment [5], 0.0078; in experiment [6], 0.0877. Besides, the composite z-score in the experiment with Lefty1 is 0.191; in experiment [8], 1.04; in experiment [10] it was 0.382; in [15], 0.929; in experiment [16] it was -0.151; with Torsin-1A (Homo sapiens) [17] it was 0.495. In addition, the composite z-score with Torsin-1A (Homo sapiens) [18] worked out at 1.04; in [19], 0.487. Besides, the z-score in experiment [7] was -1.64; in experiment [9], -4.2 (inactive); in [11] it was -3.1 (inactive); in experiment [12] it was -0.882 (inactive); in experiment [13] it was 0.236 (inactive); in experiment [14], -0.162 (inactive).

Take `C#C[C@@H](CC)O[Si](C#CCCCC#N)(C(C)C)C(C)C`: the composite z-score in [1] is 2.55; in experiment [2], 0.0253; in [3], 0.278; in experiment [4], -0.014; in [5] it was -0.295; in experiment [6], 0.895. For the same molecule, the composite z-score in the experiment with Lefty1 is 0.232; in experiment [8], -0.0711; in [10], 0.162; in experiment [15], -0.0686; in [16], -0.0762; with Torsin-1A (Homo sapiens) [17], 0.491. For the same molecule, the composite z-score with Torsin-1A (Homo sapiens) [18] came to 1.69; in [19], 0.473. Also, the z-score is 0.168 in [7]; -0.732 (inactive) in [9]; -0.667 (inactive) in experiment [11]; 0.132 (inactive) in [12]; -0.868 (inactive) in [13]; 4.95 (inactive) in [14].

As for `CCOC(=O)C[C@H]1[C@H](OC(=O)c2ccc(C(=O)c3ccccc3)cc2)[C@@H](NC(=O)CC(C)C)c2cc(OCCCO)ccc2N1C(=O)Cc1ccc(OC)cc1`, the composite z-score in [1] stood at 0.201; in experiment [2], 0.766; in experiment [3] it was 0.721; in experiment [4] it was 0.286; in [5], 0.264; in experiment [6] it was 0.194. Further, the composite z-score was -0.215 with Lefty1; 0.675 in experiment [8]; 0.11 in [10]; -0.0635 in [15]; 0.128 in [16]; 0.311 in the experiment with Torsin-1A (Homo sapiens) [17]. Besides, the composite z-score with Torsin-1A (Homo sapiens) [18] is 0.498; in experiment [19], -0.0145. In addition, the z-score is 0.911 in experiment [7]; -0.563 (inactive) in experiment [9]; -0.349 (inactive) in experiment [11]; -0.356 (inactive) in [12]; 0.731 (inactive) in experiment [13]; -0.117 (inactive) in [14].

With `C=C[C@@H](OC)[C@H](OC(=O)Nc1ccc(OC)cc1)c1ccc(OC)c(O)c1`, the composite z-score in experiment [1] is 0.122; in experiment [2], -1.06; in [3], -0.384; in [4], -1.1; in experiment [5], 0.0112; in [6], -0.685. Besides, the composite z-score was -0.396 in the experiment on Lefty1; -0.0358 in experiment [8]; -0.451 in [10]; -0.833 in [15]; -0.166 in experiment [16]; -2.5 with Torsin-1A (Homo sapiens) [17]. The composite z-score was -1.12 with Torsin-1A (Homo sapiens) [18] and 0.63 in [19]. Moreover, the z-score in [7] is 0.232; in [9], -0.737 (inactive); in experiment [11], -0.749 (inactive); in [12] it was -0.327 (inactive); in [13], 0.702 (inactive); in experiment [14] it was 0.177 (inactive).
